Screens as filed in PubChem BioAssay.
Hits are enriched below; roughly 13% of the tested compounds scored in any of these assays.
HCMV antiviral: human cytomegalovirus inhibition; HFF cells, HCMV-luciferase reporter, 72 h; hits give low values; activity change, negative = inhibition, % at 57.5 µM; actives 4.5% (n = 410,000); in the data active = activity change below about -60%; inconclusive = no clear call, values can overlap the other calls; inactive = above about -39%
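Two compound doses tested in HFFs infected with HCMV-luciferase, MOI 1 PFU/cell, 72 h at 37C. Lysate luminescence read with OneGlo; data normalized against buffer-only and 10uM Salinomycin inhibitor controls.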
HCV inh: inhibitors of hepatitis C virus infection; actives 3.4% (n = 340,000); Potency, µM (titrated, usually from 41.8 µM), without a hit: at the top dose activity change, negative = inhibition, usual class: inhibitors; Huh7.5.1 HCVcc-Cre infection, luciferase reporter, 44 h; AID 651820; also: potency is read from the fitted curve at half-maximal effect
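Antiviral activity was scored by luciferase reporter output from cells infected with HCVcc-Cre (~0.5 moi) in presence of compound, 44 h infection period, cells seeded 1,000/well 4 h prior.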
Pf growth 96h: inhibits malaria parasite growth, 96 h. P. falciparum luciferase reporter growth, 96 h. Potency, µM (titrated, usually from 28.7 µM), inactives show at the highest dose activity change, negative = inhibition, most hits filed as inhibitors. actives 6.9% (n = 320,000). AID 504834; also: potency is read from the fitted curve at half-maximal effect
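Plates of compound plus infected erythrocytes (2% hematocrit, 0.05% parasitemia final) incubate 96 hours, 37 C, 5% CO2. Detection reagent added; reduced luminescence from the parasites' luciferase reporter flags inhibition.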
Pf growth 48h: inhibits P. falciparum growth in the first generation, 48 h | P. falciparum luciferase growth in erythrocytes, 48 h | Potency, µM (titrated, usually from 28.7 µM), for the others: at the top dose activity change, negative = inhibition, usual class: inhibitors | actives 5.9% (n = 310,000); also: potency is read from the fitted curve at half-maximal effect
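Luciferase-expressing P. falciparum in infected erythrocytes (2% hematocrit, 0.1% parasitemia final) in RPMI 1640/0.5% Albumax were exposed to compound for 48 hours at 37 C, 5% CO2; growth read as luminescence.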
Numbers without * were called inactive; ? = inconclusive; . = no result given; ! = a repeat was not active; [ ] = dose if it differs, or a comment. Unless noted, calls follow the shape of the dose curve; as a rule, active = well fitted inhibition curve with a large enough effect; inconclusive = small, poorly fitted or top-dose-only effect, or another doubt; inactive = no such curve, though single readings can be large or run the other way. % is scaled to controls: 0 for no effect and ±100 for the full control effect.

SMILES	HCMV antiviral	HCV inh	Pf growth 96h	Pf growth 48h
COc1ccc(N2CCN(Cc3csc(C)c3-c3ccc(C)cc3)CC2)cc1	-68*	?	0%	10µM*
O=C(CC1C(=O)N(c2ccccc2)C(=O)N1Cc1ccc(F)cc1)Nc1cccc(F)c1 (configuration not stated)	-26	.	.	.
CCc1ccc(NC(=O)c2cnc3sc(N4CCCC4)nn3c2=O)cc1	-19	.	.	.
CCCNC(=O)c1cc2nc(-c3ccc(Br)cc3)cc(C(F)(F)F)n2n1	-13	.	.	.
CC1Cc2cc(S(=O)(=O)N3CCC(C(=O)N(C)Cc4ccco4)CC3)ccc2N1C(=O)C1CCC1 (configuration not stated)	-30	5%	?	12µM*
CCN(CC)CCC(c1ccc(N(C)C)cc1)c1c(O)cc(OC)cc1OC (configuration not stated)	10	18%	1.5µM*	1.2µM*
O=C(C(NS(=O)(=O)c1cccs1)c1ccccc1)N1CCN(c2ccccc2)CC1 (configuration not stated)	98	-5%	12µM*	?
O=C(CC(=O)c1c(F)cccc1Cl)c1ccccc1O	-18	23%	?	12µM*
O=C(Cn1c(=S)[nH]c2ccccc2c1=O)N1CCN(c2ccc(F)cc2)CC1	1	-13%	-20%	-10%
CC1=C(C(=O)Nc2cccc(C(F)(F)F)c2)C2(CCN(C(C)C)CC2)OC1=O	2	.	.	.
COc1cc(NC(=S)NCc2cccnc2)c(OC)cc1Cl	?	-24%	12µM*	5%
Cc1ccc(Cl)cc1NC(=O)C1CCCN(S(=O)(=O)c2cccc3cccnc23)C1 (configuration not stated)	-8	.	.	.
CC(C)Cn1cc(NC(=O)N2CCN(c3cccc(Cl)c3)CC2)c2ccccc2c1=O	-16	.	.	.
CC(C)(C)C1CCC(=NNc2nc3ccccc3[nH]2)CC1 (configuration not stated)	-23	-19%	?	?
CC(C)COc1ccc(C(=O)N2CCCCC2CCN2CCOCC2)cc1 (configuration not stated)	15	.	.	.
Cc1ccc(C(=O)n2nc(C)c(S(=O)(=O)N3CCOCC3)c2C)cc1C	30	.	.	.
COc1ccc(-c2nc(CSCC(=O)NCCc3ccc(C)cc3)c(C)o2)cc1OC	-9	.	.	.
CCN(Cc1cc2ccccc2[nH]c1=O)C(=O)C(C)C	39	1%	0.93µM*	-2%
Cc1ccccc1N1C(=O)CC1(C#N)c1ccc(OCc2ccccc2)cc1 (configuration not stated)	-85*	-29%	?	?
Cc1cc(N2CCC(C(=O)Nc3ccc(F)cc3C)CC2)n2nc(C)c(-c3ccc(Cl)cc3)c2n1	-9	.	.	.
CN(C)C(=O)/C=C\c1cn(-c2ccccc2)nc1-c1ccc2c(c1)OCCO2	-85*	-28%	10%	?
O=C(CCn1cnc2onc(-c3ccc(F)cc3)c2c1=O)N1CCN(c2ccccc2F)CC1	-1	.	.	.
Nc1c2c(nc3ccc(Br)cc13)N(c1ccccc1)CC2	-9	7.1µM*	?	.
COC(=O)c1cc2ccccn2c2c(C(=O)OC)c(C(=O)OC)cc1-2	46	?	-10%	.
Cc1c(NC(=O)CN2CCN(C(c3ccccc3)c3ccccc3)CC2)c(=O)n(-c2ccccc2)n1C	-35	?	-9%	10µM*
SMILES	HCMV antiviral	HCV inh	Pf growth 96h	Pf growth 48h
Cc1cc(SCC(=O)Nc2ccc(Cl)cc2)nc2ccccc12	-34	.	.	.
CCOc1ccccc1NC(=O)CN1C(=O)COc2ccc(S(=O)(=O)N3CCCCCC3)cc21	-21	.	.	.
CCCCNC(=O)c1c(-c2ccccc2)c(-c2ccccc2)nn(C)c1=O	5	.	.	.
Cc1ccc(C(=O)N2CCC3(CC2)Oc2ccc(Cl)cc2C(=O)C32CC(c3cccnc3)=NO2)s1 (configuration not stated)	22	36%	13µM*	?
CC1Oc2ccccc2C=C1/C=N/NC(=O)c1ccccc1O (configuration not stated)	-31	33%	?	3.7µM*
COc1ccc(Cl)cc1C(=O)CSc1nnnn1C1CCCCC1	-62*	?	10%	-24%
COc1ccc2nc(SCC(=O)NCc3ccc4c(c3)OCO4)[nH]c2c1	?	6%	8%	-5%
COc1ccc(-c2cc(C(F)(F)F)nc(NC3CCCC3)n2)cc1OC	25	2.2µM*	13%	15µM*
NC(=S)N/N=C/c1ccc(/C=N/NC(N)=S)cc1	-18	-6%	23%	10%
Cn1cccc1C1C=C(c2ccc(C(C)(C)C)cc2)Nc2ncnn21 (configuration not stated)	-80*	?	.	.
CCCNc1ccc(-c2nc(-c3ccncc3)no2)cc1[N+](=O)[O-]	5	.	.	.
C=C1N(S(=O)(=O)C(F)(F)F)CCC12CN(C)c1ccccc12 (configuration not stated)	3	.	.	.
O=[N+]([O-])c1ccc2nc(NCCCO)nc(-c3ccccc3)c2c1	28	-12%	12µM*	?
COc1ccccc1CNc1ccc(-c2nc(-c3ccccn3)no2)cc1[N+](=O)[O-]	35	.	.	.
O=C(OCCOc1cccc(Cl)c1)c1cc(S(=O)(=O)N2CCOCC2)ccc1F	-7	25µM*	?	42%
COc1ccc(NC(=O)c2ccccc2-c2ccc(C(F)(F)F)cc2)cc1S(=O)(=O)N1CCOCC1	-67*	1%	?	?
CCCCNC(=O)COC(=O)c1ccc(C)c(NC(=O)c2ccco2)c1	3	-8%	0%	0%
CCOC(=O)c1cc(-c2ccccc2)n(CCC(=O)N2CCN(c3ccccc3OC)CC2)c1C	-23	?	?	9.3µM*
Cn1nnc(NC(=S)NC(=O)c2ccc3ccccc3c2)n1	-67*	.	.	.
COc1ccc(NC(=O)c2cc(-c3ccco3)nc3ccccc23)cc1S(=O)(=O)N1CCOCC1	15	8.9µM*	?	?
CCc1ccccc1NC(=O)Cn1c(=O)n(CCCCCC(=O)NCc2ccc(C)cc2)c(=O)c2sccc21	-32	.	.	.
CCN(CC)S(=O)(=O)c1ccc(/C=C/C(=O)Nc2ccc(Br)cc2F)cc1	-73*	2µM*	5.2µM*	12µM*
Cc1nn(Cc2c(Cl)cccc2Cl)c(C)c1NC(=O)c1cnn2c(C(F)F)cc(-c3ccccc3)nc12	-8	-11%	2.6µM*	?
Nc1cc(-c2cccc(Br)c2)nn1Cc1ccccc1	-9	?	15%	35%
COc1ccccc1N1CCN(CCCCN2C(=O)c3ccccc3C2=O)CC1	-102*	?	.	.
ClCCN(CCCl)c1ccc(C2=NCCc3ccccc32)cc1	-74*	?	.	.
CN(C)c1ncnc2c1ncn2C1OC(CO)C(O)C1O (configuration not stated)	2	4.5µM*	.	-18%
CC(C)C(=O)N1CCC2(CC1)Oc1ccc(Cl)cc1C(=O)C21CC(c2ccccc2)=NO1 (configuration not stated)	-24	-25%	?	?
Cc1ccc2c(=O)cc(C(=O)Nc3ccc(S(=O)(=O)N(C)Cc4ccccc4)cc3)oc2c1C	6	.	.	.
COc1ccc(-c2sc3ccccc3c2C#Cc2cncn2C)cc1	-28	3.5µM*	.	.
